Source: PubChem BioAssay
aSyn 5UTR act – Activators working through SNCA 5'UTR binding (MLPCN); AID 1814; 300,000 tested, 7.1% active; activity score, % (tested at 7.5 µM), hits read low; alpha-synuclein 5'UTR reporter, activators screen; in the data active = activity score below about -60%
Of the large screens only hits and unclear results are named; the others gave an inactive call. These entries were drawn from the full list.

Cc1nc2cc(C(=O)O)ccc2s1	aSyn 5UTR act -176.6
O=C1Nc2cc(C(=O)NCCCN3CCCC3)ccc2S/C1=C\c1ccccc1	aSyn 5UTR act -94
CC1CCCC(C)N1CCCNC(=O)c1cc2c(s1)-c1ccccc1OC2 (configuration not stated)	none
CN(C)CCCN(C(=O)c1cc(-c2cccs2)nc2ccccc12)c1nc2ccc(F)cc2s1	none
COC(=O)c1cccc(NC(=O)c2cc3ccccc3o2)c1	aSyn 5UTR act -105
C=CCNC(=O)c1cc(-c2ccc(Br)cc2)on1	aSyn 5UTR act -101
CCn1c2ccccc2c2cc(NC(=O)c3cc(OC)cc(OC)c3)ccc21	none
COc1cc(C2NC(=S)NC(O)(C(F)(F)F)C2C(=O)c2cccs2)cc(OC)c1O (configuration not stated)	aSyn 5UTR act -95.1
O=C(c1cc(-c2cccs2)on1)N1CCCc2ccccc21	aSyn 5UTR act -78.7
Nc1nc(NCc2cccs2)nn1-c1ccccc1	aSyn 5UTR act -66.7
COn1c(-c2ccc(Cl)cc2)nc2ccc(Cl)cc21	aSyn 5UTR act -114
COc1cc(OC)cc(C(=O)Nc2ccccc2C(=O)N2CCCC2)c1	aSyn 5UTR act -123.1
Cc1nc(C)c(C(=O)Nc2nc3c(C)cccc3s2)o1	aSyn 5UTR act -74
O=C(Nc1ccccc1N1CCOCC1)c1ccc2ccccc2n1	aSyn 5UTR act -118.2
COc1cccc(N2CCN(C(=O)c3ccc4nc(N5CCC(C)CC5)sc4c3)CC2)c1	aSyn 5UTR act -157
c1ccc2c(c1)CCN(c1nc3ccccc3n3cnnc13)C2	aSyn 5UTR act -122
COc1cccc(NC(=S)Nc2cccnc2)c1	aSyn 5UTR act -93
CC(=O)C1=C(C)NC(SCC(=O)c2cc(Cl)ccc2Cl)=C(C#N)C1c1ccco1 (configuration not stated)	aSyn 5UTR act -130
O=C(c1ccc2c(c1)OCO2)N1CCc2ccccc2C1	aSyn 5UTR act -113
Cc1ccc(-c2ccnc3c(Cl)c(C)nn23)cc1	none
O=C(COc1ccc2cc(Br)ccc2c1)N1CCCC1	aSyn 5UTR act -62.0
O=C(/C=C/Nc1ccc(F)cc1)c1ccco1	aSyn 5UTR act -144
Oc1ccccc1CNc1ccc2c(c1)OCCO2	aSyn 5UTR act -72
O=C(NCCc1c[nH]c2ccccc12)c1ccc2c(c1)OCO2	aSyn 5UTR act -142
CCN(Cc1ccc(OC)c(F)c1)C(=O)CCl	aSyn 5UTR act -74
CC1=C(CO)C(=O)OC([C@@H](C)C2CC[C@H]3C4C[C@H]5O[C@]56[C@@H](O)C=CC(=O)[C@]6(C)C4CC[C@]23C)C1 (some centres not stated)	aSyn 5UTR act -91
Nc1c(C(=O)c2ccccc2)oc2ccc([N+](=O)[O-])cc12	aSyn 5UTR act -110.5
CCCc1nnc(NC(=O)c2cc3ccccc3o2)s1	aSyn 5UTR act -88
COc1ccc(-c2cc(-c3ccc(OC)cc3)[nH]n2)cc1	aSyn 5UTR act -155
C(=N\Nc1nc2ccccc2s1)/c1ccccn1	none
Cc1nc(N/N=C\c2ccc3c(c2)OCO3)sc1C	aSyn 5UTR act -128.5
O=C(Nc1nc2ccccc2s1)C1CCN(S(=O)(=O)c2cc([N+](=O)[O-])ccc2Cl)CC1	aSyn 5UTR act -81
c1ccc2[nH]c(-c3ccnc4ccccc34)nc2c1	aSyn 5UTR act -95.9
CCN(CC)C(=O)N1c2ccccc2C=Cc2ccccc21	aSyn 5UTR act -101.0
CCc1nonc1NC(=O)c1oc2ccc(C)cc2c1C	aSyn 5UTR act -112
COc1cccc(/C=N/Nc2nc(Nc3ccc([N+](=O)[O-])cc3)nc(N3CCCC3)n2)c1O	none
CC(/C=N/NC(=O)c1nnn(-c2nonc2N)c1C(C)C)=C\c1ccccc1	aSyn 5UTR act -81
COc1ccc2nc(/N=C(\N)NC(=O)C(C)(C)C)nc(C)c2c1	aSyn 5UTR act -84.8
O=C(Nc1ccccc1C(F)(F)F)c1cc2ncc(CCCl)cn2n1	aSyn 5UTR act -80.7
CCCNC(=O)C(=O)Nc1ccc2c(c1)N(S(=O)(=O)c1cccs1)CCC2	aSyn 5UTR act -79
Cc1ccnc(NC(=O)c2ccc(S(=O)(=O)N3CCC(C)CC3)cc2)c1	aSyn 5UTR act -118
COc1cccc(CSc2nc3ccccc3cc2C=O)c1	none
N#Cc1c(NC(=O)CSc2ncn[nH]2)sc2c1CCCCC2	none
COc1ccc(C(=O)N[C@H](C(=O)Nc2nc3ccccc3[nH]2)C(C)C)cc1	none
COc1ccccc1/C=C/C=N/NC(=O)c1cccs1	aSyn 5UTR act -180.5
N/C(=N\OC(=O)c1ccco1)c1cccc(Br)c1	aSyn 5UTR act -249
COc1cc(/C=N\NC(=O)c2ccc(C)nc2)ccc1OC(=O)c1ccc2c(c1)OCO2	aSyn 5UTR act -67.2
Cc1cc(OCC(=O)NC2CCCCC2)ccc1Cl	aSyn 5UTR act -62
CCc1ccc2oc(-c3cc(N)ccc3Cl)nc2c1	aSyn 5UTR act -63
Cc1ccc(NC(=O)c2ccc3c(c2)OCCO3)cc1S(=O)(=O)Nc1cccc(Cl)c1	aSyn 5UTR act -95
O=[N+]([O-])c1ccc(Cc2nnc(-c3ccccc3Cl)o2)cc1	aSyn 5UTR act -172
Cc1cc(Nc2ccc(C)c(Cl)c2)nc(N2CCOCC2)n1	aSyn 5UTR act -70
COc1cccc(-c2nc3ccc(C(=O)NC(C)Cc4cccnc4)cc3o2)c1 (configuration not stated)	aSyn 5UTR act -129.7
Cc1ccc(Cl)cc1Nc1nc(-c2sc(NC(=O)c3ccccc3)nc2C)cs1	aSyn 5UTR act -94.4
COC(=O)c1cc(=O)n(Cc2ccc3c(c2)OCO3)c(=Nc2ccc(F)c(Cl)c2)s1	aSyn 5UTR act -66
